High-throughput results (PubChem)
HT1080NT lethal: qHTS for induction of synthetic lethality in tumor cells producing 2HG: qHTS for the HT-1080-NT fibrosarcoma cell line | HT-1080-NT fibrosarcoma viability, CellTiter-Glo ATP luminescence, 48 h | Potency, µM (doses to about 46.1 µM), for inactives: at the top dose activity, negative = less viability, usual class: cytotoxic | 360,000 compounds, 1.6% hits;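 also: NT is the 2HG producing partner of a matched IDH1 knockdown line; potency is read from the fitted curve at half-maximal effect; 0% = DMSO-treated cells and -100% = media-only wells without cells; nearly all actives have a fitted effect of over 55% in size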
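Viability by CellTiter-Glo luminescence after 48 h compound exposure at 37C of HT-1080-NT cells (750/well, RPMI, 5% FBS). % activity scaled between DMSO wells and medium-only wells, then curve-fitted and categorized by curve class.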
HT1080 IDH1KD tx: qHTS for induction of synthetic lethality in tumor cells producing 2HG: qHTS for the HT-1080-IDH1KD cell line | HT-1080 IDH1 knockdown viability, ATP luminescence, 48 h | Potency, µM (top dose mostly 46.1 µM), without a hit: at the highest dose activity, negative = toxicity, most hits filed as cytotoxic | 360,000 compounds, 2% hits | AID 686971, 2013;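 also: potency is read from the fitted curve at half-maximal effect; 0% = DMSO wells and -100% = cell-free medium wells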
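Cytotoxicity counter-line: IDH1KD HT-1080, 48 h, CellTiter-Glo. Curves classed by r2, magnitude and activity.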
DT40 TDP1 CPT: qHTS for Inhibitors of human tyrosyl-DNA phosphodiesterase 1 (TDP1): qHTS in cells in presence of CPT. 420,000 compounds, 12% hits. AID 686979, 2013. Potency, µM (doses to about 46.2 µM), inactives show at the top dose activity change, negative = growth inhibition, usual class: inhibitors. chicken DT40 Tdp1-/-;hTDP1 cells + 20 nM CPT, ATP luminescence, 48 h; also: potency is read from the fitted curve at half-maximal effect; nearly all actives have a fitted effect of over 55% in size
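Chicken DT40 Tdp1-/- cells stably complemented with human TDP1 were seeded at 400 cells/well in medium containing 20 nM camptothecin, exposed to pin-transferred compounds, and grown at 37 °C for at least 48 hr. Viability was read as ATP luminescence.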
DT40 TDP1 no CPT: qHTS for Inhibitors of human tyrosyl-DNA phosphodiesterase 1 (TDP1): qHTS in cells in absence of CPT; 420,000 compounds, 15% hits; Potency, µM (top dose mostly 46.2 µM), for the others: at the highest dose activity change, negative = growth inhibition, most hits filed as inhibitors; DT40 Tdp1-/- hTDP1 cells, no CPT, ATP luminescence, 48 h; AID 686978, 2013; also: potency is read from the fitted curve at half-maximal effect; nearly all actives have a fitted effect of over 55% in size
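No-CPT arm: Tdp1-/-;hTDP1 DT40 cells (400/well) plus compounds, incubated ≥48 hr at 37 °C. Readout CellTiter-Glo luminescence.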
IL1B secr inh: qHTS for Inhibitors of Inflammasome Signaling: IL-1-beta AlphaLISA Primary Screen. 360,000 compounds, 4.7% hits. THP-1 LPS/ATP IL-1B secretion, AlphaLISA, 16 h; active compounds read low. activity change, % at 57.5 µM. AID 743279, 2014; in the data active = activity change below about -50%; inconclusive = mostly about -30% to -49%
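THP-1 cells pretreated 1 hr with compounds (up to 57.5 uM final), then stimulated with LPS (250 ng/mL final) plus ATP (1.25 mM final); secreted IL-1B measured by AlphaLISA after 16 hr, decreased signal indicating inhibition.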
An asterisk follows results filed as active; ? = inconclusive; nt = no result given; ! = a repeat was not active; [ ] = another dose, or the depositor's remark. Only some compounds are listed: those with a hit (about 19% of all), similar ones and a draw of the others. Unless noted, calls follow the shape of the dose curve; as a rule, active = well fitted curve in the direction sought with a large enough effect; inconclusive = small, poorly fitted or top-dose-only effect, or another doubt; inactive = no such curve, though single readings can be large; an effect the other way counts as inactive or inconclusive. Unless noted, % is scaled to controls: 0 for no effect and ±100 for the full control effect.

SMILES	HT1080NT lethal	HT1080 IDH1KD tx	DT40 TDP1 CPT	DT40 TDP1 no CPT	IL1B secr inh
CCNC(=S)NN(c1ccccc1)c1ccccc1	4.3%	5.6%	-11.3%	-7.3%	5.2
Cc1ccc(NC(=O)Cn2c(=O)n(CC(=O)NCCc3ccccc3)c(=O)c3ccccc32)cc1C	nt	nt	?	3.26µM*	nt
COc1cccc(C(=O)Nc2ncc3c(n2)CC(C)(C)CC3=O)c1	-13.3%	-12.4%	?	16.4µM*	-3.6
CC(C)(C)C1CCc2c(sc(N)c2C(N)=O)C1 (stereo not drawn)	?	0.8%	23.1µM*	18.4µM*	-64.4*
O=[N+]([O-])c1ccc(/C=N\N2CCN(c3ccc(Cl)cc3)CC2)cc1	9.7%	7.7%	-17.2%	-20.7%	-20.5
N=c1c2ccccc2nnn1-c1ccc(C(F)(F)F)cc1	7.6%	8.3%	?	6.51µM*	-15.6
CCOc1ccc(NC(=O)Cn2c(=O)n(CCC(=O)NCCc3ccccc3)c(=O)c3ccccc32)cc1	nt	nt	8.0%	4.6%	nt
CCCn1c(Sc2nnnn2-c2ccccc2)n[nH]c1=O	16.0%	4.3%	1.1%	-4.5%	-2.2
Oc1cc2c(cc1O)C(c1ccccc1)CNCC2 (stereo not drawn)	-29.8%	-22.6%	?	25.9µM*!	-1.6
O=C(NCCc1ccccc1)c1ccc(CSc2nc3ccncc3n2Cc2ccccc2F)cc1	nt	nt	14.6µM*	?	nt
CCn1c(=O)c([N+](=O)[O-])c(Cl)c2ccccc21	?	3.66µM*	2.91µM*	2.59µM*	-96.3*
Cc1cc(C)n(CC(=O)N2CCC(n3c(C(C)C)nc4cccnc43)CC2)n1	nt	nt	13.5%[9.04 µM]	-9.5%	nt
COC(=O)Cc1cc(=O)oc2cc(O)ccc12	-1.0%	8.5%	-0.9%	-7.7%	-69.6*
Cc1ccccc1NC(=O)c1ccccc1-c1ccccc1	-0.6%	-0.3%	-9.4%	?	2.4
CCCCc1cc(=O)oc2c(C)c(OCc3nn[nH]n3)ccc12	-18.8%	-1.1%	23.7%	0.2%	7.6
O=C(c1nc(-c2ccc(Cl)cc2)n2c1CCCCC2)N1CCN(c2ccccc2F)CC1	nt	nt	?	16.4µM*	nt
COc1ccc(CCNC(N)=S)cc1OC	-0.8%	-0.6%	-1.9%	-16.4%	-5.6
CCCCCCCCNc1ccccc1S(=O)(=O)NCc1ccccc1	?	?	?	18.4µM*	0.0
O=C(Nc1ccc(N2CCCCC2)cc1)c1ccccn1	9.2µM*	10.3µM*	16.4µM*	10.3µM*	-3.2
COc1ccc(-c2nc(CSCC(=O)N3CCN(c4ccccc4)CC3)c(C)o2)cc1	nt	nt	10.3µM*	10.3µM*	nt
Cc1cc(S(=O)(=O)C(CNC(=O)c2ccc(F)c(F)c2)c2cccs2)ccc1F (stereo not drawn)	nt	nt	2.7%	-2.6%	nt
COc1cc(OC)c(OC)cc1/C=N/NC(=S)NCCN1CCOCC1	-3.1%	10.5%	18.4µM*	16.4µM*	1.0
COc1cccc(NC(=O)C2CCCN(S(=O)(=O)c3cn(C(C)C)cn3)C2)c1 (stereo not drawn)	nt	nt	-15.1%	-26.8%	nt
O=C(CSc1c2c(nc3ccc(Cl)cc13)CCCC2)N1CCN(C(=O)c2ccco2)CC1	-28.3%	?	14.6µM*	20.6µM*	-79.0*
O=C1c2cccc3cc([N+](=O)[O-])cc(c23)C(=O)N1c1nncs1	0.2%	-4.5%	1.7%	-6.7%	9.1
